# In all, about 13,000 compounds went through this assay and about 3,200 (25%) showed an effect of 50% or more. The list shows a part of the results.
# Tested on: P. falciparum stage V gametocytes
# Set-up: BacTiter-Glo ATP luminescence viability of purified stage V gametocytes in 384-well plates, per cent inhibition versus DMSO
# Settings: 48 h, 5 µM; inhibitor
row,SMILES,% Inhibition
1,Cc1c(C)c2c(c(C)c1O)CC[C@](C)(C(=O)N1CCC(CCN3CCC(c4c[nH]c5ccccc45)CC3)CC1)O2 [TCMDC-139891],102.8%
2,CC(Cc1ccc(NC(=O)c2ccc(CC(C)NCc3ccc(Cl)cc3)cc2)cc1)NCCc1cccc(Cl)c1 (stereo not drawn) [TCMDC-139810],112.2%
3,C=CCn1ccc2c3c(N)nc(N)nc3ccc21 [TCMDC-137995],79.96%
4,CC1(C)CCNc2cc(NC(=O)c3ccc(-c4ncccc4C(F)(F)F)cc3)ccc21 [TCMDC-133353],8.36%
5,Cc1cc(Nc2ccc(C)c(Cl)c2)n2nc(C(F)(F)F)nc2n1 [TCMDC-124919],-6.645%
6,CCOc1ccccc1CCNC(C)Cc1ccc(C(=O)Nc2ccc(CC(C)NCCc3cccc(Cl)c3)cc2)cc1 (stereo not drawn) [TCMDC-139805],111.8%
7,COc1ccc2nccc([C@@H](O)CN3CCC(NCCOc4c(C)cccc4F)CC3)c2c1 [TCMDC-140657],37.85%
8,CN1CCCN(Cc2ccc(-c3cccc(NC(=O)c4cccc(Cl)c4)c3)cc2)CC1 [TCMDC-132641],27.52%
9,CCC(=Cc1cccc([N+](=O)[O-])c1)C(=O)NCC1CCN(c2nc(N)c3cc(OC)c(OC)cc3n2)CC1.Cl [TCMDC-138165],19.29%
10,CCc1nc(N)nc(N)c1-c1ccccc1 [TCMDC-124296],-28.74%
11,COc1ccc2c(NN=Cc3cccc(Cl)c3)cc(C)nc2c1 [TCMDC-142080],55.62%
12,O=C(NC1CCCCC1)N(Cc1ccc(-c2cccc(CNC3CCCC3)c2)cc1)C1CCN(Cc2ccccc2)CC1 [TCMDC-140638],83.36%
13,Fc1ccc2nc(-c3cccc(-c4ccc(CN5CCN(c6cnccn6)CC5)cc4)c3)[nH]c2c1 [TCMDC-132679],21.91%
14,c1cc(CN2CCN(CCN3CCOCC3)CC2)cc(-c2csc(-c3nc4ccccc4[nH]3)c2)c1 [TCMDC-133921],11.49%
15,CC(N)(Cc1ccc(O)cc1)c1nn[nH]n1 (stereo not drawn) [TCMDC-131387],-7.705%
16,Cc1ccc(S(=O)(=O)n2nccc2-c2c(-c3ccc(Cl)cc3)noc2C)cc1 [TCMDC-124500],65.37%
17,CC(C)c1ccc(NC(=O)NC2CCN(CCCCCN(C)C(=O)/C=C/c3ccc(Cl)c(Cl)c3)C2)cc1 (stereo not drawn) [TCMDC-139530],-5.21%
18,O=C(O)C(F)(F)F.O=C1CCCN1CCCNCc1cccc(-c2cccc(-c3nc4cc(C(F)(F)F)ccc4[nH]3)c2)c1 [TCMDC-132754],-20.15%
19,Cc1cnc(N2CCN(CCCN3CCCC3)CC2)nc1Oc1ccc(-n2ccnc2)cc1 [TCMDC-132207],28.92%
20,CS(=O)(=O)c1cccc(-c2cnc3[nH]cc(-c4ccc(CCC(=O)O)cc4)c3c2)c1 [TCMDC-136223],14.42%
21,NC(N)=Nc1nccc(NCc2ccccc2)n1 [TCMDC-141971],14.91%
22,CN1CCN(Cc2cccc(-c3cc4nccc(Nc5ccc(Oc6ccccc6)cc5)c4cc3Cl)c2)CC1 [TCMDC-138460],0.7486%
23,O=C(NCCCCN1CCC(c2ccc3c(c2OCCCO)CCCC3)CC1)c1ccc(-c2ccc(C(F)(F)F)cc2)cc1 [TCMDC-138743],141.9%
24,COc1ccc2c(c1)OC(C)(C)CC2=NOS(=O)(=O)c1ccc(C)cc1 [TCMDC-131772],-0.3703%

row,SMILES,% Inhibition
1,CCC(C)NS(=O)(=O)c1ccc2nc(Nc3ccc(C)c(Cl)c3)n([C@H](C)C(C)(C)C)c2c1 (stereo partly drawn) [TCMDC-136238],38.05%
2,CCN1CCN(c2cc(C)c3cc(NC(=O)c4ccc([N+](=O)[O-])c(C)c4)ccc3n2)CC1 [TCMDC-125576],24.57%
3,COc1ccc2nccc([C@@H](O)CN3CCC(NCc4cc5ccccc5nn4)CC3)c2c1 [TCMDC-140972],-3.79%
4,CC(=O)Nc1cccc(CN(Cc2ccc(-c3ccc(CNCc4cccnc4)cn3)cc2)C(=O)Cc2cccnc2)c1 [TCMDC-141604],-7.365%
5,Cn1ncc2c3c(CCN4CCC(NCc5cc6c(cn5)OCC6)CC4)c(Cl)cnc3ccc21 [TCMDC-136024],-18.24%
6,O=C(/C=C/c1ccc(Cl)c(Cl)c1)NCCCCCN1CCCC(C(=O)Nc2ccc(Cl)cc2)C1 (stereo not drawn) [TCMDC-136118],-2.254%
7,CC(C)C1=CC(=NOS(=O)(=O)c2ccccc2)C=C(C(C)C)C1=O [TCMDC-124172],-30.75%
8,CCN(CCCN1CCCCC1)c1cc(C)nc(Nc2ccc(C)cc2Cl)n1 [TCMDC-132442],11.92%
9,Cc1noc(C)c1C(=O)N1CCc2cc3nccc(N4CCN5CCC[C@H]5C4)c3cc21 [TCMDC-140041],-37.7%
10,C[C@H](NC(=O)c1c(CN2CCN(C(=O)C(C)(C)C)CC2)c(-c2cccs2)nc2ccccc12)C1CCCCC1 [TCMDC-141723],-7.5%
11,COc1ccc(CCNCCCCCCNCCc2ccc(OC)c(OC)c2Cl)c(Cl)c1OC [TCMDC-131261],103.5%
12,CNC(=O)c1ccccc1Nc1nc(Nc2ccc(N3CCOCC3)cc2)ncc1Cl [TCMDC-134144],-63.52%
13,CCCCCCCCCc1c(C)[nH]c2ccccc2c1=O [TCMDC-137268],51.45%
14,CNc1ccc(CNCc2cccc(-c3ccc(-c4nc5ccccc5[nH]4)cc3)c2)cc1.O=C(O)C(F)(F)F [TCMDC-132986],13.98%
15,CSc1sc(NC(=O)Nc2cccc(C(F)(F)F)c2)cc1C#N [TCMDC-123772],-46.48%
16,CCCCCCCN1CC[C@@H](CCCc2ccnc3ccc(OCCCCNC(N)=NO)cc23)[C@@H](CC)C1 [TCMDC-139839],107.7%
17,COc1ccc2nccc([C@@H](O)CN3CCC(NCc4ccc5cccc(O)c5n4)CC3)c2c1 [TCMDC-140715],-19.01%
18,COc1ccc(COc2cc(NCCCN)nc3ccccc23)cc1 [TCMDC-139286],99.04%
19,FC(F)(F)c1cccc(CNC2CCN(CC3CCCCC3)CC2)c1 [TCMDC-141660],-52.78%
20,COc1ccc(CNC2Cc3ccccc3C2)cc1-c1ccc(S(=O)(=O)NCCc2ccccn2)s1 [TCMDC-132255],98.81%
21,c1ccc2c(CNCCCN3CCN(CCCNCc4c5ccccc5cc5ccccc45)CC3)c3ccccc3cc2c1 [TCMDC-137909],115.6%
22,CCCCCCCc1c(C)[nH]c2c(OC)cccc2c1=O [TCMDC-138016],17.32%
23,Fc1cc(Cl)ccc1Nc1ccnc2cc(-c3ccc(CNCCN4CCOCC4)o3)ccc12 [TCMDC-138397],-18.32%
24,NC1=NC(c2ccccc2)(c2ccccc2)C(=O)N1CCCCc1ccccc1 [TCMDC-136488],3.475%

row,SMILES,% Inhibition
1,COc1cc2nc(N3CCC(CNC(=O)/C=C/c4ccccc4F)CC3)nc(N)c2cc1OC.Cl [TCMDC-138163],35.62%
2,COc1ccccc1CNCC(O)c1cc(C(F)(F)F)ccc1C(F)(F)F (stereo not drawn) [TCMDC-140376],33.11%
3,Clc1cc(Cl)c2c(c1)C(NCCCNc1nc3ccccc3[nH]1)CCO2 (stereo not drawn) [TCMDC-139802],-25.37%
4,CCCCCCCc1c2c(C)c(C(=O)OCC)nc-2cc2n1CC(C)=C2C [TCMDC-124023],93.66%
5,Cc1ccc(-c2cc(C(=O)Nc3ccc(S(=O)(=O)N4CCCC(C)C4)cc3)[nH]n2)c(O)c1 (stereo not drawn) [TCMDC-125183],-50.15%
6,Nc1nc(N)c2c(ccc3c2ncn3Cc2ccccc2)n1 [TCMDC-137749],33.84%
7,CCOC(=O)NCCSC(C)(C)[C@H](NC(=O)[C@H](Cc1cc2ccccc2s1)[C@H](CC)N(O)C=O)C(=O)Nc1nccs1 [TCMDC-137792],7.703%
8,O=C(Nc1ccc(CN2CCN(S(=O)(=O)c3ccc(Cl)s3)CC2)cc1)c1cccs1 [TCMDC-136320],18.17%
9,O=C(Nc1ccccc1)c1ccc(N2CCC(COc3cccc(C(F)(F)F)c3)CC2)nc1 [TCMDC-134507],-9.482%
10,O=C(C=CC(=O)N1CCCCC1)NCc1ccccc1 [TCMDC-131645],19.39%
11,Cc1sc2ncnc(Sc3nc4ccccc4[nH]3)c2c1C [TCMDC-123835],57.62%
12,CCCCN(C(=O)c1ccccc1C)c1nnc(-c2ccccc2C)s1 [TCMDC-124385],52.67%
13,COc1ccc(N2CCN(CCCCNC(=O)c3ccc(NC(=O)c4ccc(OC(F)(F)F)cc4)cc3)CC2)c(OC)c1 [TCMDC-138149],-10.77%
14,CC(C)NCc1ccc(-c2cccc(NC(=O)c3ccc(C#N)cc3)c2)cc1 [TCMDC-132638],83.96%
15,COc1cc(Cc2cnc(N)nc2N)c2ccsc2c1OC [TCMDC-137762],-4.679%
16,Cn1c2c(c3ccccc31)CN(CCC1(c3ccc(Cl)c(Cl)c3)CN(C(=O)Cc3ccccc3)CCO1)CC2 (stereo not drawn) [TCMDC-135563],32.52%
17,C/C=C1/CN2CC[C@H]1C[C@H]2[C@H](O)c1ccnc2ccc(OC)cc12 [TCMDC-138265],0.1494%
18,CN(C)c1cccc(NC(=O)N[C@H]2N=C(c3ccccc3)c3ccccc3N(CC(=O)N3CCCC3)C2=O)c1 [TCMDC-131987],37.26%
19,O=c1cc(NCCCNCc2cc3c(Cl)cccc3s2)[nH]c2ccccc12 [TCMDC-140333],-87.93%
20,O=C(/C=C/c1ccc(Cl)cc1)NCCCCCN1CCCN(C(=O)Nc2cccc(Cl)c2)CC1 [TCMDC-136102],-54.14%
21,O=C(/C=C/c1ccc(Cl)c(Cl)c1)NCCCCCN1CCCN(C(=O)Nc2cc(Cl)cc(Cl)c2)CC1 [TCMDC-135760],-3.132%
22,COc1ccc2nccc([C@H](O)CN3CCC(NCc4cc(C)c5c(c4)OCCO5)CC3)c2n1 [TCMDC-136075],22.49%
23,CC(C)Cc1nc(N2CCOCC2)c2nnn(Cc3ccccc3)c2n1 [TCMDC-124394],7.117%
24,O=C(Cn1cc(C=C2SC(=NC3CCCC3)N(C3CCCC3)C2=O)c2ccccc21)N1CCCC1 [TCMDC-124810],-5.018%
